# Reference: the supplement of paper PMC10105736
# Unmarked numbers belong to inactive results.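 The calls were made as follows: active = MAPPIT score above the 99th percentile of random reference set scores in the same batch; inactive = at or below it.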
# Columns and labels:
# Assay in all cases: MAPPIT interaction score (arbitrary units); higher = stronger binary interaction signal, active = hit call of the paper
# Doa = settings: MAPPIT configuration: N-N; pair source set: Finley_Y2H
# DnaJ-1 = settings: MAPPIT configuration: N-N; pair source set: Lit-BM-16
# Dif = settings: pair source set: Lit-BM-16
# CycG = settings: MAPPIT configuration: N-N; pair source set: Finley_Y2H
# c-cup = settings: MAPPIT configuration: N-N; pair source set: Finley_Y2H
# ix = settings: MAPPIT configuration: N-N; pair source set: Finley_Y2H
# DIP1 = settings: MAPPIT configuration: N-N; pair source set: screen_2
# kermit = settings: MAPPIT configuration: N-N; pair source set: Curagen_high_conf
# shv = settings: MAPPIT configuration: N-N; pair source set: Curagen_high_conf
# Cyp1 = settings: pair source set: Lit-BM-16
# Deaf1 = settings: MAPPIT configuration: N-N; pair source set: screen_1
# Dfd = settings: MAPPIT configuration: N-N; pair source set: Finley_Y2H
# Dlc90F = settings: MAPPIT configuration: N-N; pair source set: Finley_Y2H
# Mtap = settings: MAPPIT configuration: N-N; pair source set: screen_1
# Dhod = settings: MAPPIT configuration: N-N; pair source set: Curagen_high_conf
# cindr = settings: MAPPIT configuration: N-N; pair source set: Lit-BM-16
# 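Also: HEK293T cells with Epo stimulation, STAT-responsive firefly luciferase reporter, fold induction versus unstimulated cells divided by the larger fold induction of two negative controls lacking either bait or prey.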
binder,measurement,setting,value
lok (protein) MARDTQGTQGTQSQASNIWTQVESQPMEKIVWGRLYGKNIKIKSLGTSSKYRIIYTHSSFSVDLNNDEFTAGRGEANDLILTLNDLPEKILTRISKVHFIIKRANCELTNPVYIQDLSRNGTFVNNEKIGTNRMRILKNDDVISLSHPTYKAFVFKDLSPNESIGLPEEINKTYYVNRKLGSGAYGLVRLVYDTRTCQQFAMKIVKKNMLSGARPSTNFSDPDRVLNEAKIMKNLSHPCVVRMHDIVDKPDSVYMVLEFMRGGDLLNRIISNKLLSEDISKLYFYQMCHAVKYLHDRGITHRDLKPDNVLLETNDEETLLKVSDFGLSKFVQKDSVMRTLCGTPLYVAPEVLITGGREAYTKKVDIWSLGVVLFTCLSGTLPFSDEYGTPAAQQIKKGRFAYGHPSWKSVSQRAKLLINQMLIVDPERRPSIDDVLQSSWLRDAPMLQKAKRLMKLDGMEIEEENFLEPPTKRSRR,MAPPIT interaction score,Doa,0.00241
Mlf (protein) MSLFGALMGDFDDDLGLMNNHMNHTMNAMNMQMRSMNRLMNSFMPDPFMQVSPFDQGFQQNALMERPQMPAMPAMGLFGMPMMPNFNRLLNADIGGNSGASFCQSTVMTMSSGPDGRPQIYQASTSTKTGPGGVRETRRTVQDSRTGVKKMAIGHHIGERAHIIEKEQDMRSGQLEERQEFINLEEGEAEQFDREFTSRASRGAVQSRHHAGGMQAIMPARPAAHTSTLTIEPVEDDDDDDDDCVIQEQQPVRSSAGRHYSSAPTAPQNSGNIATAAAPTPTSSPTTYDTSNGNNNNYVSSRRSYLRNGHGHSLATPRRPLRTPPSSPLATVSTSPSIHPHPYAANPRRQQRAVKHFHTEDEAASSYKAVKRGKKK,MAPPIT interaction score,DnaJ-1,-0.321
Rel (protein) MNMNQYYDLDNGKNVMFMNDASSTSGYSSSTSPNSTNRSFSPAHSPKTMELQTDFANLNLPGGNSPHQPPMANSPYQNQLLNNGGICQLGATNLINSTGVSFGVANVTSFGNMYMDHQYFVPAPATVPPSQNFGYHQNGLASDGDIKHVPQLRIVEQPVEKFRFRYKSEMHGTHGSLNGANSKRTPKTFPEVTLCNYDGPAVIRCSLFQTNLDSPHSHQLVVRKDDRDVCDPHDLHVSKERGYVAQFINMGIIHTAKKYIFEELCKKKQDRLVFQMNRRELSHKQLQELHQETEREAKDMNLNQVRLCFEAFKIEDNGAWVPLAPPVYSNAINNRKSAQTGELRIVRLSKPTGGVMGNDELILLVEKVSKKNIKVRFFEEDEDGETVWEAYAKFRESDVHHQYAIVCQTPPYKDKDVDREVNVYIELIRPSDDERSFPALPFRYKPRSVIVSRKRRRTGSSANSSSSGTESSNNSLDLPKTLGLAQPPNGLPNLSQHDQTISEEFGREKHLNEFIASEDFRKLIEHNSSDLEKICQLDMGELQHDGHNRAEVPSHRNRTIKCLDDLFEIYKQDRISPIKISHHKVEKWFIEHALNNYNRDTLLHEVISHKKDKLKLAIQTIQVMNYFNLKDVVNSTLNADGDSALHVACQQDRAHYIRPLLGMGCNPNLKNNAGNTPLHVAVKEEHLSCVESFLNGVPTVQLDLSLTNDDGLTPLHMAIRQNKYDVAKKLISYDRTSISVANTMDGNNALHMAVLEQSVELLVLILDAQNENLTDILQAQNAAGHTPLELAERKANDRVVQLLKNVYPEKGELAMTWIPCKVKEEIDSSSDESSDAGQLEIKSEEMDIETKDEDSVELDLSSGPRRQKDESSRDTEMDNNKLQLLLKNKFIYDRLCSLLNQPLGHGSDPQDRKWMQLARQTHLKQFAFIWLGAEDLLDHVKRKGASVEFSTFARALQAVDPQAYALLVNPT,MAPPIT interaction score,Dif; MAPPIT configuration: N-C,3.09
same,MAPPIT interaction score,Dif; MAPPIT configuration: N-N,1.57
Aladin (protein) MAALSNLKQCPPFSTLPDLALRHNHIPELERYPQINLNSELLANPAGQRYYGGQSFVSVNEGVLKRIARSFFNGGFWKTLEEARSPETREQAPLIAQAGDLIAQFLGLATGLRILPHTQQLSAERIAQFVETRDWLNSDVRYLAWNQHFFCLAVAGVDDVVRIYTKSSSATTATVLKSPSQTQITCMAWRPLCASEIVIGCRQGLCFWEVDSTLHLGRTNAPSEIFKYPNNLPITSMQWNKDGTQLATASIGDRSIIIWQPDTGMMQPLKRLGPPGSLLKWSPDNDWLFAATVDRVFRVWNCHQQWTTERWVCGPGGYVQTACWSPCGRFLLFVSSAEPILYRLQFVQQSLLSSSADEKEILPIADLNACSIDANRTLVGGPAQQLAWDPHGNYLVVTFKATNCIAVFRTFIQKFDLQISAAYYLSGETAAEHPSFICFQPLYEDNDRSVLTIAWSSGRIQYYAFD,MAPPIT interaction score,CycG,-0.0444
mldr (protein) MYNLRLLRNLLPIAGHAHPRWLASQHKRRPQPGSLPADRLDQLRSDLFERRHELSGAEWTEVRRSLVDGYKHINGHNVDAVILGVCSAPNQLSLAKSYVEFLRSRGSKPNAATLGRLLRVYNAAYHERPLSEAEQSEILQICRSLQAEHETLDASSCENVIHGLVATSGDDWQRGLPLLEMMKVTSTPSVAAYSALAEKAFSVATPEQELAWRLLEEMATARKPPKCEVYLALLNRLANETAQLPAQLSLLLQFLERHEILVSQRVAIRLQELSSQVPQLLHTRTTHLGGLGKCQSCQQHLQPVAISDEEFRQLSECFLERVLIRRDVFQRSTPEEVARFKKFVEKTAPYDCVIDGLNVAYSTGTKKTPQQLAKLVATVVRHFREQDKRVLVLGREHMRNWSKQAMHYVHCNASLFLTSNLSHDDPFLLYATLRSGQETDFFSRDLMRSHAFHLGTELKPIFRRWQQEHQFSLVTQTQTGQIIVKEPVRHRLCAHQVADTWHVPYCAQYTPHPTDSFEVPANWLCIQMKEQTIPATKTKTKTTR,MAPPIT interaction score,CycG,-0.0303
same,MAPPIT interaction score,c-cup,-0.00733
same,MAPPIT interaction score,ix,0.483
Mob4 (protein) MKMADGSTILRRNRPGTKSKDFCRWPDEPLEEMDSTLAVQQYIQQLIKRDPSNVELILTMPEAQDEGVWKYEHLRQFCMELNGLAVRLQKECSPSTCTQMTATDQWIFLCAAHKTPKECPAIDYTRHTLDGAACLLNSNKYFPSRVSIKESSVTKLGSVCRRVYRIFSHAYFHHRRIFDEFEAETYLCHRFTHFVTKYNLMSKENLIVPINVGENAAPGESEA,MAPPIT interaction score,DIP1,0.606
same,MAPPIT interaction score,kermit,0.744
same,MAPPIT interaction score,shv,0.755
Eno (protein) MSWTASVFLRTSTTSMKFLRLRWPLPRIPQNKSANVAPRFRSKSAVSQLSSGFKFVQIRKSTCDSNEMTIKAIKARQIYDSRGNPTVEVDLTTELGLFRAAVPSGASTGVHEALELRDNDKANYHGKSVLKAVGHVNDTLGPELIKANLDVVDQASIDNFMIKLDGTENKSKFGANAILGVSLAVAKAGAAKKGVPLYKHIADLAGNKEIILPVPAFNVINGGSHAGNKLAMQEFMILPTGATSFTEAMKMGSEVYHHLKNVIKAKFGLDATAVGDEGGFAPNIQSNKEALNLISDAIAKAGYTGKIEIGMDVAASEFYKDGQYDLDFKNEKSDKSQWLPADKLANLYQEFIKDFPIVSIEDPFDQDHWEAWSNLTGCTDIQIVGDDLTVTNPKRIATAVEKKACNCLLLKVNQIGTVTESIAAHLLAKKNGWGTMVSHRSGETEDSFIGDLVVGLSTGQIKTGAPCRSERLAKYNQILRIEEEIGAGVKFAGKSFRKPQ,MAPPIT interaction score,Cyp1; MAPPIT configuration: N-C,0.69
same,MAPPIT interaction score,Cyp1; MAPPIT configuration: N-N,-0.102
Clamp (protein) MEDLTKNIIFTNAINGQPATIQYQTADGTILKQPKIEGQKTEQQPTFYYTTNGNGGTVNLAQLATTDDNKTCYIAQPVGGYNYALVNGMPLNQGAALGIATVDAQGRIQIVNQNKPIAANTISNISFKCDVCSDMFPHLALLNAHKRMHTDGEQQQQQQHNAQAGGDSIAVVSAQGLVQAQNIIGNGQMGQIQIVSSDTLEPVQQSVMQQQQHESKASKCINCGSSMLQQSKRKGPKQVRCESCMQAEQTAQQQQQLFVAQDGQMAHPVQIISTTPQAQAQLQQIVAAQTGGTTPKREASSGSGHHPVKKRNSQQMTKCQKCNGSGVVLVGQHSHASHSGVGGSVKQSVTVKTENPSKPFSCNICGGLFSRYSSLWSHKKLHSGEKNYKCSICGLAFAKAVYLKNHARIHTGEKPYKCQTCGMQFSQSPHLKNHERTHSGERPYVCGVCDKGFARHATLWNHRRIHTGEKPYKCEICGSAFSQAAHLKNHAKVHSGEKPYKCEICSAAFADRFALKRHRGIHQKYGQTAPRQTSSDGMIVHKQEIPDMEDEAQQEVIIGGL,MAPPIT interaction score,Deaf1,0.235
eIF3i (protein) MRPLMLQGHERSITQIKYNREGDLLFSCSKDQKPNVWYSLNGERLGTYDGHQGAVWCLDVDWESRKLITGAGDMTAKIWDVEYGTVIASIPTKSSVRTSNFSFSGNQAAYSTDKAMGQSCELFLIDVRNADSSLSEQEPTLRIPMTESKITSMLWGPLDETIITGHDNGNIAIWDIRKGQKVVDSGTDHSAGINDMQLSKDGTMFVTASKDTTAKLFDSESLMCLKTYKTERPVNSAAISPIMDHVVLGGGQDAMEVTTTSTKAGKFDSRFFHLIYEEEFARLKGHFGPINSLAFHPDGKSYASGGEDGFVRVQTFDSTYFENIFE,MAPPIT interaction score,Dfd,0.00823
Mtap (protein) MITIKCKDTNLDPLPVKIGIIGGSGLDDPDILEQRQERVVETPYGEPSDALIEGEINGVQCVLLARHGRKHDIMPSNVNYRANIWALRDVGCTHLIVSTACGSLREEIKPGNLVVPHDFIDRTTKRLQTFYDGKAQSPRGVCHLPMFPAFSERTRNILLQAAKELEIPAHDKATIVTIEGPRFSSRSESHMFRQWGGDLINMTTCPEVVLAKEAGLLYGSVAIATDYDCWRMGCEGVNVQDVLRTFAENVIKVKKILVNAVGRIAKEDWSEDILNAKQCVCNNTMSGAM,MAPPIT interaction score,Dlc90F,0.638
same,MAPPIT interaction score,Mtap,5.81 (active)
bsk (protein) MTTAQHQHYTVEVGDTNFTIHSRYINLRPIGSGAQGIVCAAYDTITQQNVAIKKLSRPFQNVTHAKRAYREFKLMKLVNHKNIIGLLNAFTPQRNLEEFQDVYLVMELMDANLCQVIQMDLDHDRMSYLLYQMLCGIKHLHSAGIIHRDLKPSNIVVKADCTLKILDFGLARTAGTTFMMTPYVVTRYYRAPEVILGMGYTENVDIWSVGCIMGEMIRGGVLFPGTDHIDQWNKIIEQLGTPSPSFMQRLQPTVRNYVENRPRYTGYSFDRLFPDGLFPNDNNQNSRRKASDARNLLSKMLVIDPEQRISVDEALKHEYINVWYDAEEVDAPAPEPYDHSVDEREHTVEQWKELIYEEVMDYEAHNTNNRTR,MAPPIT interaction score,Dhod,1.59
same,MAPPIT interaction score,cindr,0.0365
